Values joined by “and” are separate entries in the source; they are usually repeats but may differ in a detail not shown here. Equal values may be shown once. Inconclusive results are not listed. Where a call stands in place of a potency, no number is given. Values without a mark were called inactive. Active and inactive are the calls of the source. Calls come from the whole dose curve; as a rule, active = well fitted inhibition curve with a large enough effect; inconclusive = small, poorly fitted or top-dose-only effect; inactive = flat fitted curve, though single readings scatter.
Columns and labels:
KB-3-1 = assay: Cytotoxic Profiling of Annotated Libraries Using Quantitative High-Throughput Screening (AID 1296008); settings: Five cell lines viability, CellTiter-Glo ATP luminescence, 48-72 h; max response: hits give low values
Summary of the method: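 Cytotoxicity was measured as CellTiter-Glo ATP luminescence, read after 10 min at room temperature. Compound treatment of the cells lasted 48 or 72 hr at 37 degrees Celsius in a qHTS format.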

W2 = assay: qHTS profiling for inhibitors of Plasmodium falciparum proliferation (AID 504749); settings: P. falciparum in erythrocytes, SYBR Green DNA, 72 h; series mostly up to 28.7 µM
Summary of the method: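 SYBR Green fluorescence of parasite DNA, read after lysis and overnight dark incubation, measured growth over 72 h in erythrocyte culture at 0.3% parasitemia and 2.5% hematocrit. Data normalised to DMSO and 0.29 uM artemisinin, with plate-drift correction.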
Note: nearly all actives have a fitted effect of over 60% in size.

Work on `CO/N=C(\C(=O)N[C@@H]1C(=O)N2C(C(=O)O)=C(COC(C)=O)CS[C@H]12)c1csc(N)n1` (stereo in doubt) yielded a max response (KB-3-1) of -7.91%.

In the case of `CC1OC1P(=O)(O)O` (stereo unspecified), the Potency (W2) is reported as “inactive”.

In the case of `C=CC(N)CCC(=O)O` (stereo unspecified), the Potency (W2) is reported as “inactive” and the max response (KB-3-1) is reported as 3.37%.

In the case of `C=CCN1C(=O)C(CC(C)C)NC1=S` (stereo unspecified), the Potency (W2) is reported as “inactive” and the max response (KB-3-1) is reported as 11.7% and 6.26%.

From PubChem BioAssay (NCATS)
